# PubChem BioAssay (NCATS)
# Values without a mark were called inactive. Results filed as inconclusive are left out. A call without a number means that no potency is given here. Active and inactive are the calls of the source. Unless noted, calls come from the whole dose curve; as a rule, active = well fitted curve in the direction sought with a large enough effect; inconclusive = small, poorly fitted or top-dose-only effect, or another doubt; inactive = no such curve, though single readings can be large; an effect the other way counts as inactive or inconclusive.
# How the values were obtained:
# [1] = NS1 protein of Zika virus - qHTS assay to identify small molecule inhibitors in human HEK 293 cells (AID 1347053); note: series mostly up to about 46 µM; nearly all actives have a fitted effect of over 55% in size
# In short: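 HEK 293 cells pretreated with compound for 1 h, then infected with ZIKV MR766 (MOI 0.5) for 24 h at 37 C. NS1 detected by TR-FRET with two anti-NS1 antibodies; normalized to uninfected (0%) and infected (100%) wells.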
# [2] = molecular target: T1, Tyrosine-protein phosphatase non-receptor type substrate 1 (Homo sapiens) + Leukocyte surface antigen CD47 (Homo sapiens) (UniProt P78324+Q08722); experiment: CD47-SIRPalpha protein protein interaction - LANCE assay qHTS validation (AID 1347057; active = well fitted curve in the direction sought with a large enough effect in the signal ratio, with a control signal flat, not every such curve was filed as active; the % refers to the signal ratio; note: series mostly up to about 38 µM)
# T1 sequence (P78324 whole entry, looked up): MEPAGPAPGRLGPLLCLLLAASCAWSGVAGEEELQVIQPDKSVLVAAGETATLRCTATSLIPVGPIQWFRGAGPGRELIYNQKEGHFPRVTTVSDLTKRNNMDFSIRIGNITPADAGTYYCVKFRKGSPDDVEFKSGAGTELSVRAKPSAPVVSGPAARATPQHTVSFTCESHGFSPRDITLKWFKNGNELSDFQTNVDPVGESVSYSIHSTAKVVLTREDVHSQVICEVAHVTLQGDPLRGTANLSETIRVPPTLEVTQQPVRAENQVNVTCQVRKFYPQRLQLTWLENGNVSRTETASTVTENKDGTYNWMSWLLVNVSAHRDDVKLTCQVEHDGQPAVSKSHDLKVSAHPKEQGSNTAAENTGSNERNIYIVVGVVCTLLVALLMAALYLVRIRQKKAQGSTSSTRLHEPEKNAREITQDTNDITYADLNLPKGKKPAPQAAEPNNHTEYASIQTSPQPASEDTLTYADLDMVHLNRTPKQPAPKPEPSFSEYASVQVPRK
# T1 sequence (Q08722 whole entry, looked up): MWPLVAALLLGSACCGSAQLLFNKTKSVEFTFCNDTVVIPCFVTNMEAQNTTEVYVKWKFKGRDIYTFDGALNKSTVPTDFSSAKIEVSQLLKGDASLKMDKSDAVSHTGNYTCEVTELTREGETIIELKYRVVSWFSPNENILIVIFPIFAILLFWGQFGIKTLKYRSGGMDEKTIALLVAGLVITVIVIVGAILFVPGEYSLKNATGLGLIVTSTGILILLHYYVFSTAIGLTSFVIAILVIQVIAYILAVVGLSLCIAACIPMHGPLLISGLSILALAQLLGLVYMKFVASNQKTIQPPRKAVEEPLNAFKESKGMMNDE
# In short: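 First, His-tagged CD47 and Eu-labelled anti-His antibody met the compound for 30 min; next, site-specifically biotinylated SIRPalpha was added for 30 min; finally streptavidin-APC was added before reading the TR-FRET ratio.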
# [3] = molecular target: T1, Tyrosine-protein phosphatase non-receptor type substrate 1 (Homo sapiens) + Leukocyte surface antigen CD47 (Homo sapiens); experiment: CD47-SIRPalpha protein protein interaction - HTRF assay qHTS validation (AID 1347058; active = well fitted curve in the direction sought with a large enough effect in the signal ratio, not every such curve was filed as active; the % refers to the signal ratio;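 note: recombinant soluble extracellular CD47 with His tag and biotinylated SIRPalpha domains; series mostly up to about 38 µM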)
# In short: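 TR-FRET read (Ch1/Ch2 ratio) of soluble extracellular CD47 and Avi-biotinylated SIRPalpha domains in PBS pH 7.4 with 0.05% IGEPAL; 7-point compound titration. Sequential 30 min room-temperature steps; non-biotinylated SIRPalpha as control inhibitor.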
# [4] = molecular target: Parathyroid hormone/parathyroid hormone-related peptide receptor (Homo sapiens) (UniProt Q03431); experiment: qHTS for PTHR1 Agonists: Optimization Screen against the NCGC LOPAC library (AID 1347079);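 note: GloSensor cAMP luminescence in HEK-293 GP2 cells expressing human PTHR1 with IBMX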
# Chain of Parathyroid hormone/parathyroid hormone-related peptide receptor (Homo sapiens) (Q03431 whole entry, looked up): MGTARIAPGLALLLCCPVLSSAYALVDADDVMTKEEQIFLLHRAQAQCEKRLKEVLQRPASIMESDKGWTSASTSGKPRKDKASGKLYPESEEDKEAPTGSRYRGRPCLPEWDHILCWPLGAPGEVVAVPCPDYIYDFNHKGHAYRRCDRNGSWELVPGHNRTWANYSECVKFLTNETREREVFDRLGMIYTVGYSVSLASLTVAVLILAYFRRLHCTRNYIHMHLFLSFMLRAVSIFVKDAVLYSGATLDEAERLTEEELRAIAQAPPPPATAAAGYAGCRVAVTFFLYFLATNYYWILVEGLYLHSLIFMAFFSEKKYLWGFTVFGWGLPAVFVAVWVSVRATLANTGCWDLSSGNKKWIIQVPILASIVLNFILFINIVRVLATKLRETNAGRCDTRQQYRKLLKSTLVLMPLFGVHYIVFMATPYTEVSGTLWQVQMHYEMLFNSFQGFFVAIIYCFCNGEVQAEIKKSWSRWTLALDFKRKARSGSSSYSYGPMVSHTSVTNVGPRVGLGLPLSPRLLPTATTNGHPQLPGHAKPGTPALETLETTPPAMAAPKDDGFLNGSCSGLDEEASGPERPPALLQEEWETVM
# In short: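 Agonist readout: GloSensor cAMP luminescence, read after 15 min at room temperature. HEK-293-derived GP2 line carries PTHR1; compounds tested as a titration for 1 hr at 37C in presence of IBMX. M-PTH (1-15) served as control.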
# [5] = qHTS of pediatric cancer cell lines to identify multiple opportunities for drug repurposing: Primary screen for TC32 cells (AID 1347089); note: nearly all actives have a fitted effect of over 60% in size; note: potency is the fitted concentration of half-maximal effect
# In short: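 TC32 cells, 500-1,000/well in growth medium, compound-treated 48 h at 37 °C; viability from CellTiter-Glo luminescence. Primary screen: MIPE 11-point (0.78 nM–46 µM final), NPC 8-point (0.59 nM–46 µM final); confirmatory at 11-point dilutions.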
# [6] = qHTS of pediatric cancer cell lines to identify multiple opportunities for drug repurposing: Primary screen for DAOY cells (AID 1347090); note: nearly all actives have a fitted effect of over 55% in size; note: potency is the fitted concentration of half-maximal effect; for activity change, negative = cytotoxic: series mostly up to about 46 µM
# In short: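 Eight- or eleven-point concentration series, 48 h treatment at 37 degrees C in growth media; readout CellTiter-Glo luminescence. Potency and efficacy were taken from the concentration-response curves.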
smiles,measurement,setting,value
CN=c1nc(-c2ccccc2)n(-c2ccccc2)s1,Potency,[1],inactive
same,Potency,[2],inactive
same,outcome,[3],inactive
same,Potency,[4],inactive
COC(=O)C1=C(C)NC(C)=C(C(=O)OCC(C)=O)C1c1ccccc1[N+](=O)[O-] (stereo not drawn),Potency,[1],inactive
same,Potency,[5],inactive
CCCCCCCC/C=C/C(=O)O,Potency,[1],inactive
same,Potency,[5],inactive
same,Potency,[6],inactive
Cc1[nH]cnc1CN1CCc2c(c3ccccc3n2C)C1=O,Potency,[1],inactive
same,Potency,[5],inactive
same,Potency,[6],inactive
CCCCCCCCCCCCCCCC(=O)OC(C)C,Potency,[1],inactive
same,Potency,[5],inactive
same,Potency,[6],inactive
CC(C)(C)c1nnc(NS(=O)(=O)c2ccc(N)cc2)s1,Potency,[1],inactive
same,Potency,[5],inactive
same,Potency,[6],inactive
CN(C)[C@@H]1C(=O)C(C(=O)NCN2CCCC2)=C(O)[C@@]2(O)C(=O)C3=C(O)c4c(O)cccc4[C@@](C)(O)C3C[C@@H]12 (stereo partly drawn),Potency,[1],inactive
same,Potency,[5],inactive
same,Potency,[6],inactive
O=C(O)c1cc(O)c(O)c(O)c1,Potency,[1],inactive
same,Potency,[5],inactive
same,Potency,[6],inactive
Nc1nc2ccc([N+](=O)[O-])cc2s1,Potency,[1],inactive
same,Potency,[5],inactive
same,Potency,[6],inactive
c1ccc2sc(SSc3nc4ccccc4s3)nc2c1,Potency,[1],inactive
same,Potency,[5],inactive
same,Potency,[6],inactive
Cc1c(Nc2ncccc2C(=O)O)cccc1C(F)(F)F,Potency,[1],inactive
same,Potency,[5],inactive
same,Potency,[6],inactive
CC1(C)S[C@@H]2[C@H](NC(=O)[C@H](N)c3ccccc3)C(=O)N2[C@H]1C(=O)O,Potency,[1],inactive
same,Potency,[5],inactive
same,Potency,[6],inactive
O=C(O)Cc1ccc2c(c1)C(=O)c1ccccc1CO2,Potency,[1],inactive
same,Potency,[5],inactive
same,Potency,[6],inactive
Cc1ccc2c(n1)Oc1ccc(C(C)C(=O)OCC(=O)N(C)C)cc1C2 (stereo not drawn),Potency,[1],inactive
same,Potency,[5],inactive
same,Potency,[6],inactive
Nc1ccc(O)c(C(=O)O)c1,Potency,[1],inactive
same,Potency,[5],inactive
same,Potency,[6],inactive
CNC(=O)c1c(I)c(NC(=O)CCCCC(=O)Nc2c(I)c(C(=O)O)c(I)c(C(=O)NC)c2I)c(I)c(C(=O)O)c1I,Potency,[1],inactive
same,Potency,[5],inactive
same,Potency,[6],inactive
CCCSc1ccc2nc(NC(=O)OC)[nH]c2c1,Potency,[1],inactive
same,Potency,[5],938 nM (active)
same,Potency,[6],1330 nM (active)
C=CCCCCCCCCC(=O)O,Potency,[1],inactive
same,Potency,[5],inactive
same,Potency,[6],inactive
COc1cc(NC(C)CCCN)c2ncccc2c1 (stereo not drawn),Potency,[1],inactive
same,Potency,[5],16700 nM (active)
same,Potency,[6],inactive
COc1ccc(-c2cc(=S)ss2)cc1,Potency,[1],inactive
same,Potency,[5],inactive
same,Potency,[6],inactive
CCCCCCOc1ccccc1C(N)=O,Potency,[1],inactive
same,Potency,[5],inactive
same,Potency,[6],inactive
O=C(CCN1CCN(CCO)CC1)N1c2ccccc2Sc2ccc(C(F)(F)F)cc21,Potency,[1],inactive
same,Potency,[5],inactive
same,Potency,[6],inactive
NCCO,Potency,[1],inactive
same,Potency,[5],inactive
same,Potency,[6],inactive
Cc1ccc(C(=O)c2ccc(CC(=O)O)n2C)cc1,Potency,[1],inactive
same,Potency,[5],inactive
same,Potency,[6],inactive
O=c1[nH]c2ccccc2n1CCCN1CCN(C(c2ccccc2)c2ccccc2)CC1,Potency,[1],inactive
same,Potency,[5],inactive
same,Potency,[6],inactive
CC(C(=O)O)c1ccc(C(=O)c2ccccc2)s1 (stereo not drawn),Potency,[1],inactive
same,Potency,[5],inactive
same,Potency,[6],inactive
CC(=O)SCC(CC(=O)c1ccc(C)cc1)C(=O)O (stereo not drawn),Potency,[1],inactive
same,Potency,[5],inactive
same,Potency,[6],inactive
Cc1c(N)c(=O)n(-c2ccccc2)n1C,Potency,[1],inactive
same,Potency,[5],inactive
same,Potency,[6],inactive
Nc1cc(-c2ccncc2)c[nH]c1=O,Potency,[1],inactive
same,Potency,[5],inactive
same,Potency,[6],inactive
CC(C)OC(=O)c1cc(C(=O)OC(C)C)cc([N+](=O)[O-])c1,Potency,[1],inactive
same,Potency,[5],inactive
same,Potency,[6],inactive
Nc1ccc(C(=O)O)c(O)c1,Potency,[1],inactive
same,Potency,[5],inactive
same,Potency,[6],inactive
Cc1c(C(=O)O)c(O)cc2c1C(=O)c1c(O)c([C@@H]3O[C@H](CO)[C@@H](O)[C@H](O)[C@H]3O)c(O)c(O)c1C2=O,Potency,[1],inactive
same,Potency,[5],inactive
same,Potency,[6],inactive
c1ccc2sc(SN3CCOCC3)nc2c1,Potency,[1],inactive
same,Potency,[5],inactive
same,Potency,[6],inactive
O=C(/C=C/c1ccccc1)NCCO,Potency,[1],inactive
same,Potency,[5],inactive
same,Potency,[6],inactive
CCCCCCCCCCCCOCCO,Potency,[1],inactive
same,Potency,[5],inactive
same,Potency,[6],inactive
CO[C@@]1(NC(=O)Cc2cccs2)C(=O)N2C(C(=O)O)=C(COC(N)=O)CS[C@@H]21,Potency,[1],inactive
same,Potency,[5],inactive
same,Potency,[6],inactive
C[N+]1(C)[C@@H]2CC(OC(=O)[C@H](CO)c3ccccc3)C[C@H]1[C@@H]1O[C@@H]12 (stereo partly drawn),Potency,[1],inactive
same,Potency,[5],inactive
same,Potency,[6],inactive
O=C(O)c1ccccc1Nc1cccc(C(F)(F)F)c1,Potency,[1],inactive
same,Potency,[5],inactive
same,Potency,[6],inactive
O=C(O)Cc1ccc(-c2ccccc2)cc1,Potency,[1],inactive
same,Potency,[5],inactive
same,Potency,[6],inactive
CCOC(=O)c1ccccc1O,Potency,[1],inactive
same,Potency,[5],inactive
same,Potency,[6],inactive
O=C(O)Cc1cccc(-c2cc(CCCCCCc3ccc(O[C@H]4O[C@H](CO)[C@@H](O)[C@H](O)[C@@H]4O)c(-c4cccc(CC(=O)O)c4)c3)ccc2O[C@H]2O[C@H](CO)[C@@H](O)[C@H](O)[C@@H]2O)c1,"activity change, negative = inhibition",[1],-8.2% [at 0.593 µM]
same,"activity change, negative = cytotoxic",[5],14.4% [at 0.594 µM]
same,"activity change, negative = cytotoxic",[6],1% [at 0.597 µM]
